This is an account of results in the supplement of paper PMC9794691.

The first test deals with PC9. The experiment in a line: area under confluence curve of compound monotherapy; compare to DMSO control AUC of the same experiment (AUC (confluence x time, arbitrary)). The settings on record: 10 nM; DMSO control AUC in same experiment: 18385. As for the experimental part:
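compare to DMSO control AUC of the same experiment; Monotherapy arm of the osimertinib DTP screen: EGFR-mutant NSCLC cells were treated with the test compound alone at a fixed dose (highest dose with <50% inhibition of parental cells, or 1 uM), then switched to drug-free medium at the DTP stage. IncuCyte confluence was tracked and AUC computed in Prism. AUC scale depends on experiment duration, so each row carries the same-experiment DMSO control AUC (monotherapy activity = DMSO AUC minus monotherapy AUC). The monotherapy value is shared between screen formats.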
`Cc1nc(-c2nc(-c3ccc(OC(F)(F)F)cc3)no2)nn1Cc1cccc(N2CCC(S(C)(=O)=O)CC2)c1`: the “area under confluence curve” value is 18100.

The test is the same for the next values; noted with them: 10 nM; DMSO control AUC in same experiment: 19076.
Consider `Cc1nc(-c2nc(-c3ccc(OC(F)(F)F)cc3)no2)nn1Cc1cccc(N2CCC(S(C)(=O)=O)CC2)c1`, for which the “area under confluence curve” value is 18900.

The test is the same for the next values; noted with them: 30 nM; DMSO control AUC in same experiment: 27958.
Regarding `Cc1nc(Nc2ncc(C(=O)Nc3c(C)cccc3Cl)s2)cc(N2CCN(CCO)CC2)n1` [Dasatinib], the “area under confluence curve” value came out at 22500.

Staying with this test, now noted: 30 nM; DMSO control AUC in same experiment: 28243.
`Cc1nc(Nc2ncc(C(=O)Nc3c(C)cccc3Cl)s2)cc(N2CCN(CCO)CC2)n1` [Dasatinib]: the “area under confluence curve” value worked out at 18100.

The same test, now with this note: 100 nM; DMSO control AUC in same experiment: 21341.
Turning to `C[C@@]1(C(=O)Nc2ccc(F)nc2)CCCN1c1nc(Nc2cc(C3CC3)n[nH]2)c2cccn2n1`, the “area under confluence curve” value was determined as 20100.

The same test, now with this note: 100 nM; DMSO control AUC in same experiment: 22064.
On to `C=CCn1c(=O)c2cnc(Nc3ccc(N4CCN(C)CC4)cc3)nc2n1-c1cccc(C(C)(C)O)n1`, for which the “area under confluence curve” value was determined as 21300.

The same test, now with this note: 100 nM; DMSO control AUC in same experiment: 27958.
With `COC(=O)c1ccc([C@H]2c3[nH]c4ccccc4c3C[C@H](C(=O)OC)N2C(=O)CCl)cc1`, the “area under confluence curve” value was 27800.

The test is the same for the next values; noted with them: 100 nM; DMSO control AUC in same experiment: 30326.
Turning to `COC(=O)c1ccc([C@H]2c3[nH]c4ccccc4c3C[C@H](C(=O)OC)N2C(=O)CCl)cc1`, the “area under confluence curve” value amounted to 27300.

The same test, now with this note: 100 nM; DMSO control AUC in same experiment: 30580.
Consider `C[C@@]1(C(=O)Nc2ccc(F)nc2)CCCN1c1nc(Nc2cc(C3CC3)n[nH]2)c2cccn2n1`, for which the “area under confluence curve” value was 30100.

The same test, now with this note: 100 nM; DMSO control AUC in same experiment: 30604.
Turning to `C=CCn1c(=O)c2cnc(Nc3ccc(N4CCN(C)CC4)cc3)nc2n1-c1cccc(C(C)(C)O)n1`, the “area under confluence curve” value came out at 30700.

The same test, now with this note: 100 nM; DMSO control AUC in same experiment: 44384.
Consider `C/C=C/Cn1cc(-c2cc(OC)c(C(=O)N3CCOCC3)cc2OC)c2cc(C)[nH]c2c1=O`, for which the “area under confluence curve” value turned out to be 44600.

Still in this test, the particulars now being: 100 nM; DMSO control AUC in same experiment: 45737.
Take `COC(=O)c1ccc([C@H]2c3[nH]c4ccccc4c3C[C@H](C(=O)OC)N2C(=O)CCl)cc1`: the “area under confluence curve” value was found to be 46100.

Still in this test, the particulars now being: 100 nM; DMSO control AUC in same experiment: 49143.
Regarding `C[C@@]1(C(=O)Nc2ccc(F)nc2)CCCN1c1nc(Nc2cc(C3CC3)n[nH]2)c2cccn2n1`, the “area under confluence curve” value came to 48900.

The test is the same for the next values; noted with them: 300 nM; DMSO control AUC in same experiment: 19507.
For the compound `CN1CCN(CCOc2cc(OC3CCOCC3)c3c(Nc4c(Cl)ccc5c4OCO5)ncnc3c2)CC1` [Saracatinib], the “area under confluence curve” value was found to be 16000.

Staying with this test, now noted: 300 nM; DMSO control AUC in same experiment: 20197.
As to `Nc1nc(Nc2ccc3c(c2)CCC(N2CCCC2)CC3)nn1-c1cc2c(nn1)-c1ccccc1CCC2` (stereo unspecified), the “area under confluence curve” value is 19600.

The same test, now with this note: 300 nM; DMSO control AUC in same experiment: 28243.
`CN1CCN(CCOc2cc(OC3CCOCC3)c3c(Nc4c(Cl)ccc5c4OCO5)ncnc3c2)CC1` [Saracatinib]: the “area under confluence curve” value turned out to be 24000.

Staying with this test, now noted: 300 nM; DMSO control AUC in same experiment: 30008.
As for `Nc1nc(Nc2ccc3c(c2)CCC(N2CCCC2)CC3)nn1-c1cc2c(nn1)-c1ccccc1CCC2` (stereo unspecified), the “area under confluence curve” value turned out to be 28200.

Still in this test, the particulars now being: 300 nM; DMSO control AUC in same experiment: 30578.
As for `NC1(C(=O)N[C@@H](CCO)c2ccc(Cl)cc2)CCN(c2nc[nH]c3nccc2-3)CC1` [Capivasertib], the “area under confluence curve” value is 29000.

Still in this test, the particulars now being: 300 nM; DMSO control AUC in same experiment: 31840.
As for `NC1(C(=O)N[C@@H](CCO)c2ccc(Cl)cc2)CCN(c2nc[nH]c3nccc2-3)CC1` [Capivasertib], the “area under confluence curve” value came to 30700.

Staying with this test, now noted: 300 nM; DMSO control AUC in same experiment: 43316.
Turning to `NC1(C(=O)N[C@@H](CCO)c2ccc(Cl)cc2)CCN(c2nc[nH]c3nccc2-3)CC1` [Capivasertib], the “area under confluence curve” value worked out at 42700.

Staying with this test, now noted: 1000 nM; DMSO control AUC in same experiment: 18733.
With `O=C(N[C@@H](C1CC1)C(F)(F)F)c1cc(-c2cnn3cc(-c4ccc(F)cc4)cnc23)cs1`, the “area under confluence curve” value is 18000.

Still in this test, the particulars now being: 1000 nM; DMSO control AUC in same experiment: 21594.
With `O=C([C@@H](Cc1cccc(C(F)(F)F)c1)NS(=O)(=O)c1cc(F)c2c(c1)CCNC2)N1CCCC1`, the “area under confluence curve” value came out at 20800. Still for that read-out and setting: the result for `COc1cc(CCc2cc(NC(=O)c3ccc(N4CC(C)NC(C)C4)cc3)n[nH]2)cc(OC)c1` (stereo unspecified) reads 20200; that for `COc1nn(C)cc1Nc1nccc(-c2c[nH]c3c(NC(=O)[C@@H](C)N4CCN(C)CC4)cccc23)n1`, 20800.

Consider `Cc1cc2cc(C(=O)c3cnn(-c4cnc(Oc5c(F)cccc5F)cc4C)c3N)[nH]c2cc1NS(C)(=O)=O`, for which the “area under confluence curve” value turned out to be 18400.

Still in this test, the particulars now being: 1000 nM; DMSO control AUC in same experiment: 22064.
Consider `CCc1cc2c(cc1N1CCC(N3CCOCC3)CC1)C(C)(C)c1[nH]c3cc(C#N)ccc3c1C2=O` [Alectinib], for which the “area under confluence curve” value stood at 16200. In the case of `C[C@@H](Oc1cc(-c2cnn(C3CCNCC3)c2)cnc1N)c1c(Cl)ccc(F)c1Cl` [Crizotinib], the “area under confluence curve” value is 21100.

Still in this test, the particulars now being: 1000 nM; DMSO control AUC in same experiment: 26668.
Consider `COc1ccc(CCc2nc3cc(-c4c(C)noc4C)ccc3n2C[C@H](C)N2CCOCC2)cc1Cl`, for which the “area under confluence curve” value is 28400. On the same count and under the same terms, the result for `COc1cc(CCc2cc(NC(=O)c3ccc(N4CC(C)NC(C)C4)cc3)n[nH]2)cc(OC)c1` (stereo unspecified) reads 28200.

The same test, now with this note: 1000 nM; DMSO control AUC in same experiment: 28684.
As for `CCn1nc(C2CCN(C(=O)CCO)CC2)nc1-c1cnc(N)c(-c2nnc(C(C)(C)C)o2)n1`, the “area under confluence curve” value came out at 28000.

The test is the same for the next values; noted with them: 1000 nM; DMSO control AUC in same experiment: 29345.
Regarding `Cc1cc(Nc2ncnc3ccc(NC4=NC(C)(C)CO4)cc23)ccc1Oc1ccn2ncnc2c1` [Tucatinib], the “area under confluence curve” value came to 29400.

Staying with this test, now noted: 1000 nM; DMSO control AUC in same experiment: 30002.
With `Cc1cc(Nc2ncnc3ccc(NC4=NC(C)(C)CO4)cc23)ccc1Oc1ccn2ncnc2c1` [Tucatinib], the “area under confluence curve” value was 30200.

Still in this test, the particulars now being: 1000 nM; DMSO control AUC in same experiment: 30326.
For `CCN(c1cc(-c2ccc(CN3CCOCC3)cc2)cc(C(=O)NCc2c(C)cc(C)[nH]c2=O)c1C)C1CCOCC1` [Tazemetostat], the “area under confluence curve” value came to 29400.

The test is the same for the next values; noted with them: 1000 nM; DMSO control AUC in same experiment: 30578.
For the compound `Cc1nc2nc(C)c(O[C@@H]3CCN(c4ccc(-c5ccc(CN6CCOCC6)nn5)cc4)C3)c(C)n2n1`, the “area under confluence curve” value came out at 30800.

The same test, now with this note: 1000 nM; DMSO control AUC in same experiment: 30580.
On to `CS(=O)(=O)N1CCN(Cc2cc3nc(-c4cccc5[nH]ncc45)nc(N4CCOCC4)c3s2)CC1`, for which the “area under confluence curve” value worked out at 24700.

The same test, now with this note: 1000 nM; DMSO control AUC in same experiment: 30604.
In the case of `Cc1cc2ncnn2cc1Nc1ncc2c(n1)n(C1CCOCC1)c(=O)n2C`, the “area under confluence curve” value stood at 30500.

Staying with this test, now noted: 1000 nM; DMSO control AUC in same experiment: 31840.
On to `CCOC(=O)c1ccnc(CNCC(=O)N(CC)CCN(C)C)c1`, for which the “area under confluence curve” value came to 30800.

The same test, now with this note: 1000 nM; DMSO control AUC in same experiment: 43316.
For the compound `CCn1nc(C2CCN(C(=O)CCO)CC2)nc1-c1cnc(N)c(-c2nnc(C(C)(C)C)o2)n1`, the “area under confluence curve” value worked out at 43000. The same measure, in the same setting: the result for `C[C@@H](c1ccc2nccn2c1)n1nnc2ncc(-c3cnn(C)c3)nc21` [Savolitinib] reads 43600.

Staying with this test, now noted: 1000 nM; DMSO control AUC in same experiment: 48219.
With `COc1ccc(CCc2nc3cc(-c4c(C)noc4C)ccc3n2C[C@H](C)N2CCOCC2)cc1Cl`, the “area under confluence curve” value came to 49000.

Still in this test, the particulars now being: 1000 nM; DMSO control AUC in same experiment: 72888.
On to `COc1ccc(CCc2nc3cc(-c4c(C)noc4C)ccc3n2C[C@H](C)N2CCOCC2)cc1Cl`, for which the “area under confluence curve” value came out at 72800.
